# Data as given in PMC5700166.
# Positions count from the first letter of the chain named.
# Experiments:
# Test in all cases: protein-binding microarray (PBM); PBM: ~300 nM protein, 6 mM HEPES pH 7.8, 80 mM KCl, 0.5 mM EDTA, 0.5 mM EGTA, 6% glycerol, 35 ng/ul poly-dIdC, 1% milk, 1 h, room temperature; Ap Aiptasia and Nv Nematostella (sea anemones) / Co Capsaspora / Aq Amphimedon (sponge) / Dm Drosophila / Hu human; RHD is the Rel homology domain; high values mean tight binding
# Conditions in all cases: dsDNA, one strand shown
# GST-Ap-NF-kB RHD = molecular target: T1, GST-Ap-NF-kB RHD (Exaiptasia pallida (Aiptasia), UniProt A0A913YAJ5 2-422)
# T1 sequence: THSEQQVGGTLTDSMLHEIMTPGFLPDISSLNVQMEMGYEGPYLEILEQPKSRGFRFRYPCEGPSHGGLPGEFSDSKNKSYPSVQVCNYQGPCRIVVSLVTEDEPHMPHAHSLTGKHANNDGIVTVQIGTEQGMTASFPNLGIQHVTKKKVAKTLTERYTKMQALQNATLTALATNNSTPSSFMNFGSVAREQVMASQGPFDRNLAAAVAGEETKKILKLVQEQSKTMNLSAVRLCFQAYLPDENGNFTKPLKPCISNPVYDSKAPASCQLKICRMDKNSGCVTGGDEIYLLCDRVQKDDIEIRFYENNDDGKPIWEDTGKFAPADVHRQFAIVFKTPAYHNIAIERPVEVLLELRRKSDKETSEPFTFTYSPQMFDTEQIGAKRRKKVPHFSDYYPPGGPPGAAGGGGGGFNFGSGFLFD
# [1] = molecular target: T2, GST-Nv-NF-kB (Cys allele) (Nematostella vectensis, UniProt E5G601 2-411)
# T2 sequence: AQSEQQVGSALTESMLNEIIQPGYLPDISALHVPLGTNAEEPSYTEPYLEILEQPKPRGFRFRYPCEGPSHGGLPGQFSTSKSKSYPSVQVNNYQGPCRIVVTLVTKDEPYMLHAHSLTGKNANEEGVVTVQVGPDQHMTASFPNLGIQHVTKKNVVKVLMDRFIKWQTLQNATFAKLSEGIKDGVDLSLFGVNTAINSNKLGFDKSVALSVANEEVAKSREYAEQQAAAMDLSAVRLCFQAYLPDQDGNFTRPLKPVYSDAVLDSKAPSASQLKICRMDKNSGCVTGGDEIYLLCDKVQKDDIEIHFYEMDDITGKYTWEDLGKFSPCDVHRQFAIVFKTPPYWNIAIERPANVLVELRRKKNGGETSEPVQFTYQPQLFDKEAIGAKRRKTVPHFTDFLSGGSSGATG
# [2] = molecular target: T3, GST-Nv-NF-kB (Ser allele) (Nematostella vectensis, UniProt A7UNT2 2-411)
# T3 sequence: T2 sequence with Q21R, C66S, S207N, E215Q, V217A, E225K, A268E, D399E
# GST-Co-NF-kB = molecular target: T4, GST-Co-NF-kB (Capsaspora owczarzaki, UniProt F1ARL5 200-546)
# T4 sequence: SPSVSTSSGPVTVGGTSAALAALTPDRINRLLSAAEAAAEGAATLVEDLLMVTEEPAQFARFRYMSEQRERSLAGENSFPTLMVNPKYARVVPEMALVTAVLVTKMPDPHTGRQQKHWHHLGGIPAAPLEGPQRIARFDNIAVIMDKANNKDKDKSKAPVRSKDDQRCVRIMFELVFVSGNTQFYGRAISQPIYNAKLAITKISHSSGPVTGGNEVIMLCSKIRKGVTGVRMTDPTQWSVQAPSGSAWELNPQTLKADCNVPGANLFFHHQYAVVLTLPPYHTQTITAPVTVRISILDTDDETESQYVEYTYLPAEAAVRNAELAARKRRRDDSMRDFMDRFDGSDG
# GST-Dm-Relish = molecular target: T5, GST-Dm-Relish (Drosophila melanogaster, UniProt Q94527 99-473)
# T5 sequence: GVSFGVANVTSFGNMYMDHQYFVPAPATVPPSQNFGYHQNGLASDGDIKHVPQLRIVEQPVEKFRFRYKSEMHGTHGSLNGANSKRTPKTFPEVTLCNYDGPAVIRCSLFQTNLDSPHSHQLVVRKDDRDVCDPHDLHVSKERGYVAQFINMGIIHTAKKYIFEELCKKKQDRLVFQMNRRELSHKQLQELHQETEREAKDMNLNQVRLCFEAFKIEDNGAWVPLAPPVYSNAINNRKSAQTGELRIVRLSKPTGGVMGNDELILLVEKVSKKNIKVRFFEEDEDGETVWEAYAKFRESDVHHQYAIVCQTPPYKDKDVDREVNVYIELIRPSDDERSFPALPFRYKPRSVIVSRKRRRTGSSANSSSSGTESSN
# GST-Aq-NF-kB = molecular target: T6, GST-Aq-NF-kB (Amphimedon queenslandica, UniProt A9Y5G7 2-389)
# T6 sequence: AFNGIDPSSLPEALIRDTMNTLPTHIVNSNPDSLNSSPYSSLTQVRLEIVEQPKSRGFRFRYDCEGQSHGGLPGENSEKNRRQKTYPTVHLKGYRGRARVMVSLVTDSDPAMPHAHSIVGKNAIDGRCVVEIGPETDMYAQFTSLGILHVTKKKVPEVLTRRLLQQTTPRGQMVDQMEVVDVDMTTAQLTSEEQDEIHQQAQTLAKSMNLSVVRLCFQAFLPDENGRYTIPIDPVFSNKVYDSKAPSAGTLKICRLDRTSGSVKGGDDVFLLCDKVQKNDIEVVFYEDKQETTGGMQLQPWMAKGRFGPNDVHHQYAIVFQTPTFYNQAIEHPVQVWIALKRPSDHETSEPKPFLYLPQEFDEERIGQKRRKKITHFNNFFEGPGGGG
# GST-Hu-p50 = GST-Hu-p50 (Homo sapiens, UniProt P19838 7-356)
# Chain of GST-Hu-p50 (P19838 7-356): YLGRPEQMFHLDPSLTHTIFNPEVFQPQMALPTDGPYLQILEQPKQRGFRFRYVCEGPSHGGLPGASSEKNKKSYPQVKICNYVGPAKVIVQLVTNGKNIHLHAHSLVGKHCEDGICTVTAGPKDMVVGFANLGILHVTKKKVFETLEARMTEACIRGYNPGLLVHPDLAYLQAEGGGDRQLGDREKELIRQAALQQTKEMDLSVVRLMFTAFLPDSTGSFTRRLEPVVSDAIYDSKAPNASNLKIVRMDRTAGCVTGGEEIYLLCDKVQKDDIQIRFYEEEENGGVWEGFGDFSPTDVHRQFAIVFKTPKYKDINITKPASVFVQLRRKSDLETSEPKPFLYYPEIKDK
Sequence,binding signal (GST-Ap-NF-kB RHD),binding signal [1],binding signal [2],binding signal (GST-Co-NF-kB),binding signal (GST-Dm-Relish),binding signal (GST-Aq-NF-kB),binding signal (GST-Hu-p50)
CCGATTAACATCAGGAAGTCCCCTGATGTTAATCGGGTCTTGATTCGCTTGACGCTGCTG,8.63 z-score,8.97 z-score,6.92 z-score,2.68 z-score,8.96 z-score,8.77 z-score,6.94 z-score
CCGATTAACATCAGGGGGGAACCTGATGTTAATCGGGTCTTGATTCGCTTGACGCTGCTG,7.52 z-score,5.48 z-score,6.89 z-score,8.57 z-score,5.48 z-score,6.03 z-score,6.02 z-score
CCGATTAACATCAGGGGATTGTATGATGTTAATCGGGTCTTGATTCGCTTGACGCTGCTG,6.91 z-score,7.07 z-score,8.67 z-score,3.04 z-score,4.19 z-score,5.12 z-score,6.01 z-score
CCGATTAACATCAGGGGAAAGGATGATGTTAATCGGGTCTTGATTCGCTTGACGCTGCTG,4.44 z-score,5.7 z-score,6.71 z-score,4.77 z-score,1.2 z-score,4.14 z-score,3.87 z-score
CCGATTAACATCAGGGGGGAGTATGATGTTAATCGGGTCTTGATTCGCTTGACGCTGCTG,6.07 z-score,5.01 z-score,5.11 z-score,6.88 z-score,3.7 z-score,4.54 z-score,6.15 z-score
CCGATTAACATCACGGGTATTCCTGATGTTAATCGGGTCTTGATTCGCTTGACGCTGCTG,4.85 z-score,5.05 z-score,3.76 z-score,1.3 z-score,6.78 z-score,5.48 z-score,3.53 z-score
CCGATTAACATCAGGATTTCCCATGATGTTAATCGGGTCTTGATTCGCTTGACGCTGCTG,3.95 z-score,5.23 z-score,4.48 z-score,3.18 z-score,5.84 z-score,5.27 z-score,3.73 z-score
CCGATTAACATCAGGGGATTTGATGATGTTAATCGGGTCTTGATTCGCTTGACGCTGCTG,6.34 z-score,6.28 z-score,8.85 z-score,2.37 z-score,4.27 z-score,4.26 z-score,6.12 z-score
CCGATTAACATCAAATCATTCCCTGATGTTAATCGGGTCTTGATTCGCTTGACGCTGCTG,1.6 z-score,3.39 z-score,3.1 z-score,3.4 z-score,1.31 z-score,4.36 z-score,1.78 z-score
CCGATTAACATCAGGGGGATATATGATGTTAATCGGGTCTTGATTCGCTTGACGCTGCTG,6.45 z-score,5.67 z-score,6.14 z-score,6.72 z-score,4.91 z-score,5.58 z-score,5.49 z-score
CCGATTAACATCAATTCCCACCCTGATGTTAATCGGGTCTTGATTCGCTTGACGCTGCTG,2.43 z-score,2.6 z-score,2.72 z-score,3.21 z-score,2.33 z-score,2.03 z-score,2.02 z-score
CCGATTAACATCAAAATTCCCCTTGATGTTAATCGGGTCTTGATTCGCTTGACGCTGCTG,10.1 z-score,12.5 z-score,14.2 z-score,7.63 z-score,9.78 z-score,9.63 z-score,8.23 z-score
CCGATTAACATCAAGTTCCCCCCTGATGTTAATCGGGTCTTGATTCGCTTGACGCTGCTG,7.37 z-score,6.39 z-score,7.26 z-score,10.1 z-score,6.95 z-score,6.03 z-score,6.13 z-score
CCGATTAACATCAATTTACCCCCTGATGTTAATCGGGTCTTGATTCGCTTGACGCTGCTG,6.21 z-score,4.95 z-score,6.18 z-score,8.79 z-score,3.42 z-score,4.56 z-score,5.04 z-score
CCGATTAACATCAAATTTCCCATTGATGTTAATCGGGTCTTGATTCGCTTGACGCTGCTG,2.36 z-score,4.83 z-score,4.27 z-score,3.32 z-score,2.68 z-score,4.29 z-score,3.86 z-score
CCGATTAACATCAGAAAACCCCATGATGTTAATCGGGTCTTGATTCGCTTGACGCTGCTG,6.36 z-score,5.53 z-score,4.86 z-score,1.75 z-score,8.35 z-score,5.03 z-score,5.88 z-score
CCGATTAACATCACGTTTCCCCCTGATGTTAATCGGGTCTTGATTCGCTTGACGCTGCTG,6.91 z-score,6.46 z-score,9.03 z-score,9.58 z-score,2.71 z-score,5.17 z-score,6.64 z-score
CCGATTAACATCAGGGCTGCCCCTGATGTTAATCGGGTCTTGATTCGCTTGACGCTGCTG,4.09 z-score,3.62 z-score,1.89 z-score,1.21 z-score,4.09 z-score,6.85 z-score,3.48 z-score
CCGATTAACATCAATAAACCCCCTGATGTTAATCGGGTCTTGATTCGCTTGACGCTGCTG,7.76 z-score,6.85 z-score,7.79 z-score,2.94 z-score,9.45 z-score,6.33 z-score,6.85 z-score
CCGATTAACATCAAGCACCCCCCTGATGTTAATCGGGTCTTGATTCGCTTGACGCTGCTG,5 z-score,3.3 z-score,3.81 z-score,3.39 z-score,4.97 z-score,4.27 z-score,4.29 z-score
CCGATTAACATCATTAGGGGAAGTGATGTTAATCGGGTCTTGATTCGCTTGACGCTGCTG,4.61 z-score,5.4 z-score,7.61 z-score,3.41 z-score,2.36 z-score,4.57 z-score,5.39 z-score
CCGATTAACATCACGGGGTTTCCTGATGTTAATCGGGTCTTGATTCGCTTGACGCTGCTG,6.06 z-score,4.79 z-score,2.69 z-score,2.61 z-score,7.75 z-score,5.93 z-score,4.42 z-score
CCGATTAACATCAGGGCAACCCCTGATGTTAATCGGGTCTTGATTCGCTTGACGCTGCTG,3.77 z-score,2.55 z-score,1.13 z-score,1.28 z-score,4.15 z-score,5.95 z-score,3.08 z-score
CCGATTAACATCAGTAATCCCCATGATGTTAATCGGGTCTTGATTCGCTTGACGCTGCTG,6.5 z-score,5.74 z-score,6.91 z-score,3.87 z-score,6.04 z-score,4.5 z-score,5.31 z-score
